Screening data (PubChem)
AMA1 RON2 block: AMA1-RON2 (P. falciparum) interaction inhibition. AlphaScreen AMA1-biotinylated RON2 peptide binding. Potency, µM (series often up to 58.2 µM), inactives show at the highest dose activity change, negative = inhibition, actives largely listed as inhibitors. actives 0.2% (n = 360,000). AID 720542;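 note: 0% = vehicle wells and -100% = peptide control; nearly all actives have a fitted effect of over 45% in size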
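AMA1 (3D7) with his tag at 25 nM final met compounds first, then biotinylated RON2 peptide at 25 nM; detection used donor plus acceptor beads, 10 µg/mL apiece, read by AlphaScreen after 30 min at room temperature.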
Pf growth 96h: inhibits malaria parasite growth, 96 h | P. falciparum luciferase reporter growth, 96 h | AID 504834 | actives 6.9% (n = 320,000) | Potency, µM (highest dose often 28.7 µM), for inactives: top-dose activity change, negative = inhibition, actives largely listed as inhibitors
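Compounds incubated with erythrocytes infected by luciferase-expressing P. falciparum (2% hematocrit, 0.05% parasitemia final) for 96 hours, 37 C in 5% CO2. Growth inhibition scored as decreased luciferase luminescence.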
VACV Venus inh: inhibitors of vaccinia virus (Venus reporter) | Vaccinia virus Venus reporter expression, fluorescence | Potency, µM (doses to about 36.5 µM), for the others: at the top dose activity change, negative = inhibition, actives largely listed as inhibitors | actives 0.46% (n = 330,000); calls by dose curve; tested in A549 cells; note: nearly all actives have a fitted effect of over 30% in size
VACV mCherry inh: vaccinia inhibition (mCherry reporter). Vaccinia virus mCherry reporter infection, fluorescence. Potency, µM (doses to about 36.5 µM), for inactives: at the top dose activity change, negative = inhibition, actives largely listed as inhibitors. actives 0.63% (n = 310,000). AID 720579; calls by dose curve; tested in A549 cells; note: nearly all actives have a fitted effect of over 35% in size
Pf growth 48h: inhibits P. falciparum growth in the first generation, 48 h. P. falciparum luciferase growth in erythrocytes, 48 h. Potency, µM (titrated, usually from 28.7 µM), for inactives: at the highest dose activity change, negative = inhibition, most hits filed as inhibitors. actives 5.9% (n = 310,000). AID 504832
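Cell-based growth assay: transgenic P. falciparum expressing firefly luciferase, cultured in red cells within RPMI 1640 containing 0.5% w/v Albumax, 24 mM bicarbonate and gentamycin. A drop in luciferase activity indicates inhibition.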
* hit, by the source's call; [ ] = remark or other dose. In the library only some 8.7% were active in any assay of this set; here they are far more common. Unless noted, calls come from the whole dose curve; as a rule, active = well fitted curve in the direction sought with a large enough effect; inconclusive = small, poorly fitted or top-dose-only effect, or another doubt; inactive = no such curve, though single readings can be large; an effect the other way counts as inactive or inconclusive. Unless noted, % is set by controls: 0 for no effect and ±100 for the full control effect; potency is the fitted concentration of half-maximal effect.

What do the screens show for `N#Cc1nc(Cc2cccc3ccccc23)oc1NCC1CCCO1` (stereo not given)?
AMA1 RON2 block: -11%; Pf growth 96h: 7.4µM*; VACV Venus inh: -7%; VACV mCherry inh: inactive

What do the screens show for `CCN1C(=O)c2cccc3c(S(=O)(=O)N(C(=O)c4ccncc4)c4ccc(OC)cc4)ccc1c23`?
AMA1 RON2 block: 40%; Pf growth 96h: 13µM*; VACV Venus inh: -22%; VACV mCherry inh: inactive; Pf growth 48h: 15µM*

What do the screens show for `COCCc1nn2c(=O)cc(COC(=O)COc3ccc(F)cc3)nc2s1`?
VACV Venus inh: -12%; VACV mCherry inh: -12%

Results for CCOC(=O)C1CCN(C(=O)CCc2c(C)nc3cc(-c4ccc(OC)cc4OC)nn3c2C)CC1 ?
AMA1 RON2 block: 8%; Pf growth 96h: inconclusive; VACV Venus inh: -11%; VACV mCherry inh: inactive; Pf growth 48h: 13µM*

Results for CCC[C@@H](O)c1cc2cc(OC)c(OC)cc2c(=O)o1 ?
AMA1 RON2 block: 13%; Pf growth 96h: 2.6µM*; VACV Venus inh: -21%; VACV mCherry inh: -13%; Pf growth 48h: 0%

Results for CCCn1c(=O)c2c(C(=O)OCC)cc(-c3ccco3)nc2n(CCC)c1=O ?
AMA1 RON2 block: 1%; Pf growth 96h: 1.5µM*

How did O=C(Nc1ccc(F)c(Cl)c1)C1Cc2ccccc2CN1S(=O)(=O)c1ccc(F)cc1 (stereo not given) do in these assays?
VACV Venus inh: -20%; VACV mCherry inh: -15%

What do the screens show for `CC(=O)c1cccc(N2Cc3ccccc3C2=NC(=O)CCl)c1`?
AMA1 RON2 block: 1%; Pf growth 96h: 13µM*; VACV Venus inh: -27%; VACV mCherry inh: -23%; Pf growth 48h: -26%

Results for COc1ccc(CCNc2ncnc3sc(C)cc23)cc1OC ?
AMA1 RON2 block: -10%; Pf growth 96h: 60%; VACV Venus inh: -17%; VACV mCherry inh: inconclusive; Pf growth 48h: 5.2µM*

Results for CCc1ccc(NC(=O)Cn2nnc(C(=O)Nc3cc(C)ccc3OC)c2N)cc1 ?
VACV Venus inh: -25%; VACV mCherry inh: -9%

Results for COc1ccc(CCNC(=O)CSc2ccc(-c3ccccc3)nn2)cc1OC ?
AMA1 RON2 block: 2%; Pf growth 96h: -5%; VACV Venus inh: -20%; VACV mCherry inh: -23%; Pf growth 48h: -9%

How did C=C(CN(C)C)C(=O)c1cc(C)ccc1C do in these assays?
AMA1 RON2 block: 4%; VACV Venus inh: 7.1µM*; VACV mCherry inh: inconclusive

What do the screens show for `O=C(CN1CCCCC1)NCC(=O)Nc1ccc(Br)cc1C(=O)c1ccccc1`?
AMA1 RON2 block: 6%; Pf growth 96h: 122%; Pf growth 48h: -3%

What do the screens show for `O=c1cc(O)c(-c2ccc(Cl)c(Cl)c2)c(Cl)[nH]1`?
AMA1 RON2 block: 6%; Pf growth 96h: 0%; VACV Venus inh: -15%; VACV mCherry inh: inactive; Pf growth 48h: -1%

What do the screens show for `CN(CC(=O)Nc1ccc(Cl)cc1)C(=O)CCc1c[nH]c2ccccc12`?
AMA1 RON2 block: -4%; Pf growth 96h: 16%; VACV Venus inh: -23%; VACV mCherry inh: -15%; Pf growth 48h: 19%

What do the screens show for `CCOc1ccc(S(=O)(=O)N2CCN(C(=S)NCc3ccccc3)CC2)cc1`?
AMA1 RON2 block: -5%; Pf growth 96h: 2.1µM*; Pf growth 48h: 2.3µM*

Results for O=C(Nc1cccc(C(F)(F)F)c1)Oc1ccc(Cl)c2cccnc12 ?
AMA1 RON2 block: 12%; Pf growth 96h: 2.3µM*; VACV Venus inh: inconclusive; VACV mCherry inh: inconclusive; Pf growth 48h: 2.6µM*

Results for COCCCn1c(SCCc2ccccc2)nc2cc(OC)c(OC)cc2c1=N ?
AMA1 RON2 block: 0%; Pf growth 96h: 9.3µM*; Pf growth 48h: 12µM*

What do the screens show for `CC1CCc2c(C(=O)Oc3cccc(-n4cnnn4)c3)csc2C1` (stereo not given)?
AMA1 RON2 block: -7%; Pf growth 96h: inconclusive; Pf growth 48h: 5.9µM*

How did CC(=O)C[n+]1cccc(Br)c1 do in these assays?
VACV Venus inh: -9%; VACV mCherry inh: 43%

What do the screens show for `Cn1cnc(S(=O)(=O)N2CCCC(C(=O)Nc3ccc(OC(F)(F)F)cc3)C2)c1` (stereo not given)?
VACV Venus inh: -7%; VACV mCherry inh: -10%

What do the screens show for `COc1ccc(-n2nc(C(=O)NCC(=O)Nc3cc(Cl)c(OC)cc3OC)c3ccccc3c2=O)cc1`?
AMA1 RON2 block: -2%; Pf growth 96h: 0%; VACV Venus inh: -3%; VACV mCherry inh: -9%; Pf growth 48h: inconclusive

Results for O=C(CCCCCC(=O)N(CCO)CCO)N(CCO)CCO ?
AMA1 RON2 block: -16%; VACV Venus inh: -9%; VACV mCherry inh: -12%; Pf growth 48h: 13µM*

How did Cc1cc([N+](=O)[O-])nn1CC(=O)N1CCN(Cc2ccccc2)CC1 do in these assays?
AMA1 RON2 block: -1%; Pf growth 96h: 10µM*; Pf growth 48h: inconclusive

What do the screens show for `Cc1cccc(C(=O)NCc2nc(-c3cccc(NC(=O)c4ccoc4C)c3)oc2C)n1`?
VACV Venus inh: -10%; VACV mCherry inh: -14%

What do the screens show for `Cc1cc(C)cc(NC(=S)NC2CC3CCCC(C2)N3C2CC2)c1` (stereo not given)?
AMA1 RON2 block: 0%; Pf growth 96h: 0%; Pf growth 48h: inconclusive

What do the screens show for `Cc1cccnc1NC(=O)c1cccc(S(=O)(=O)N2CCCc3ccccc32)c1`?
AMA1 RON2 block: 33%; Pf growth 96h: inconclusive; VACV Venus inh: -24%; VACV mCherry inh: -2%; Pf growth 48h: inconclusive

How did COc1ccc(C(CNC(=O)c2cccc(S(=O)(=O)Nc3ccc(C)cc3)c2)N2CCCCC2)cc1 (stereo not given) do in these assays?
AMA1 RON2 block: -9%; Pf growth 96h: 9.3µM*; VACV Venus inh: -27%; VACV mCherry inh: -16%; Pf growth 48h: 8.3µM*

What do the screens show for `O=C(NCc1cccnc1)c1ccc2c(c1)OCO2`?
AMA1 RON2 block: 6%; Pf growth 96h: 9.3µM*; Pf growth 48h: 7%

Results for Clc1ccc2c(c1)C(c1cccs1)=NNC(c1cccnc1)=N2 ?
AMA1 RON2 block: -5%; Pf growth 96h: 1.7µM*; Pf growth 48h: -7%

What do the screens show for `Fc1ccc2c(c1)nnn2C1CCN(Cc2nnnn2C2CCCCC2)CC1`?
AMA1 RON2 block: -11%; Pf growth 96h: -8%; Pf growth 48h: inconclusive
